Measured values reported in PubChem BioAssay AID1159580 (chemical genetic matrix, 2015).
“And” between values parts separate entries of the source, which are not always exact repeats. Identical values can stand only once. Screen size: about 5,500 compounds; about 2,000 (36%) were called active. About 18% were inconclusive and are not listed. No stated cut-off is given here; in the data, active means normalized growth mostly below about 0.91 (no sharp cut-off); inconclusive means no clear call, values can overlap the other calls; inactive means mostly above about 0.92. This is one part of the list.

Test: chemical genetic growth profiling, strain panel (AID 1159580);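 further: tested at 20 µM; growth read once vehicle control cultures reached saturation at 30 °C; 1 = growth at the plate median or of vehicle wells; lower values mean less growth of the strain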
Settings: growth OD
[1] = S. cerevisiae deletion strains, locus YAL013W, strain DEP1, hits give low values
[2] = S. cerevisiae deletion strains, locus YBR021W, strain FUR4, hits give low values
[3] = S. cerevisiae deletion strains, locus YBR229C, strain ROT2, hits give low values
[4] = S. cerevisiae deletion strains, locus YCL029C, strain bik1, hits give low values
[5] = S. cerevisiae deletion strains, locus YDL035C, strain GPR1, hits give low values
[6] = S. cerevisiae deletion strains, locus YDL074C, strain BRE1, hits give low values
[7] = S. cerevisiae deletion strains, locus YDL101C, strain DUN1, hits give low values
[8] = S. cerevisiae deletion strains, locus YDL185W, strain tfp1, hits give low values
[9] = S. cerevisiae deletion strains, locus YDL192W, strain arf1, hits give low values
[10] = S. cerevisiae deletion strains, locus YDR101C, strain arx1, hits give low values
[11] = S. cerevisiae deletion strains, locus YDR162C, strain NBP2, hits give low values
[12] = S. cerevisiae deletion strains, locus YDR318W, strain mcm21, hits give low values
[13] = S. cerevisiae deletion strains, locus YDR388W, hits give low values
[14] = S. cerevisiae deletion strains, locus YDR502C, strain sam2, hits give low values
[15] = S. cerevisiae deletion strains, locus YEL061C, strain CIN8, hits give low values
[16] = S. cerevisiae deletion strains, locus YER110C, hits give low values
[17] = S. cerevisiae deletion strains, locus YER155C, strain BEM2, hits give low values
[18] = S. cerevisiae deletion strains, locus YER167W, strain BCK2, hits give low values
[19] = S. cerevisiae deletion strains, locus YGL078C, strain dbp3, hits give low values
[20] = S. cerevisiae deletion strains, locus YGL086W, strain mad1, hits give low values
[21] = S. cerevisiae deletion strains, locus YGL248W, strain PDE1, hits give low values
[22] = S. cerevisiae deletion strains, locus YGR078C, strain PAC10, hits give low values
[23] = S. cerevisiae deletion strains, locus YGR135W, strain pre9, hits give low values
[24] = S. cerevisiae deletion strains, locus YGR229C, strain SMI1, hits give low values
[25] = S. cerevisiae deletion strains, locus YGR252W, strain gcn5, hits give low values
[26] = S. cerevisiae deletion strains, locus YHR030C, strain SLT2, hits give low values
[27] = S. cerevisiae deletion strains, locus YHR079C, strain IRE1 (second series), hits give low values
[28] = S. cerevisiae deletion strains, locus YHR094C, strain hxt1, hits give low values
[29] = S. cerevisiae deletion strains, locus YHR129C, strain ARP1, hits give low values
[30] = S. cerevisiae deletion strains, locus YHR200W, strain rpn10, hits give low values
[31] = S. cerevisiae deletion strains, locus YIL066C, strain RNR3, hits give low values
[32] = S. cerevisiae deletion strains, locus YIL073C, strain SPO22, hits give low values
[33] = S. cerevisiae deletion strains, locus YIL125W, strain kgd1, hits give low values
[34] = S. cerevisiae deletion strains, locus YIR030C, strain dcg1, hits give low values
[35] = S. cerevisiae deletion strains, locus YJL095W, strain BCK1, hits give low values
[36] = S. cerevisiae deletion strains, locus YJL134W, strain LCB3, hits give low values
[37] = S. cerevisiae deletion strains, locus YJL168C, strain set2, hits give low values
[38] = S. cerevisiae deletion strains, locus YJL187C, strain SWE1 (second series), hits give low values
[39] = S. cerevisiae deletion strains, locus YJR043C, strain POL32, hits give low values
[40] = S. cerevisiae deletion strains, locus YKL068W, hits give low values
[41] = S. cerevisiae deletion strains, locus YKL085W, strain MDH1 (second series), hits give low values
[42] = S. cerevisiae deletion strains, locus YKL085W, strain MDH1, hits give low values
[43] = S. cerevisiae deletion strains, locus YKR001C, strain vps1, hits give low values
[44] = S. cerevisiae deletion strains, locus YLR039C, strain RIC1, hits give low values
[45] = S. cerevisiae deletion strains, locus YLR058C, strain SHM2, hits give low values
[46] = S. cerevisiae deletion strains, locus YLR102C, strain apc9, hits give low values
[47] = S. cerevisiae deletion strains, locus YLR262C, strain YPT6, hits give low values
[48] = S. cerevisiae deletion strains, locus YLR268W, strain sec22, hits give low values
[49] = S. cerevisiae deletion strains, locus YLR330W, strain CHS5, hits give low values
[50] = S. cerevisiae deletion strains, locus YLR342W, strain FKS1 (second series), hits give low values
[51] = S. cerevisiae deletion strains, locus YLR371W, strain rom2, hits give low values
[52] = S. cerevisiae deletion strains, locus YLR418C, strain cdc73, hits give low values
[53] = S. cerevisiae deletion strains, locus YML016C, strain PPZ1, hits give low values
[54] = S. cerevisiae deletion strains, locus YML032C, strain rad52, hits give low values
[55] = S. cerevisiae deletion strains, locus YML124C, strain tub3, hits give low values
[56] = S. cerevisiae deletion strains, locus YMR078C, strain ctf18, hits give low values
[57] = S. cerevisiae deletion strains, locus YMR223W, strain ubp8, hits give low values
[58] = S. cerevisiae deletion strains, locus YMR263W, strain SAP30, hits give low values
[59] = S. cerevisiae deletion strains, locus YMR307W, strain GAS1, hits give low values
[60] = S. cerevisiae deletion strains, locus YNL067W, strain RPL9B, hits give low values
[61] = S. cerevisiae deletion strains, locus YNL233W, strain BNI4, hits give low values
[62] = S. cerevisiae deletion strains, locus YNL250W, strain rad50, hits give low values
[63] = S. cerevisiae deletion strains, locus YNL271C, strain bni1, hits give low values
[64] = S. cerevisiae deletion strains, locus YNL298W, strain CLA4, hits give low values
[65] = S. cerevisiae deletion strains, locus YNL307C, strain MCK1, hits give low values
[66] = S. cerevisiae deletion strains, locus YNR052C, strain pop2, hits give low values
[67] = S. cerevisiae deletion strains, locus YOL006C, strain TOP1, hits give low values
[68] = S. cerevisiae deletion strains, locus YOL012C, strain htz1
[69] = S. cerevisiae deletion strains, locus YOL147C, strain pex11, hits give low values
[70] = S. cerevisiae deletion strains, locus YOR061W, strain CKA2, hits give low values
[71] = S. cerevisiae deletion strains, locus YOR069W, strain VPS5, hits give low values
[72] = S. cerevisiae deletion strains, locus YOR136W, strain idh2, hits give low values
[73] = S. cerevisiae deletion strains, locus YOR144C, strain elg1, hits give low values
[74] = S. cerevisiae deletion strains, locus YOR184W, strain ser1, hits give low values
[75] = S. cerevisiae deletion strains, locus YOR316C, strain cot1, hits give low values
[76] = S. cerevisiae deletion strains, locus YPR119W, strain clb2, hits give low values
[77] = S. cerevisiae deletion strains, locus YPR141C, strain kar3, hits give low values
[78] = S. cerevisiae deletion strains, locus YPR163C, strain tif3, hits give low values
[79] = S. cerevisiae deletion strains, locus YPR167C, strain met16, hits give low values
[80] = S. cerevisiae deletion strains, strain wtn01, hits give low values
[81] = S. cerevisiae strains, strain wild type, hits give low values

Measured: normalized growth

COC(=O)c1c(C)cc(OC(=O)c2c(C)cc(O)c(C=O)c2O)c(C)c1O
inactive: [1] 0.93 | [2] 1.05 | [3] 1 | [4] 0.994 | [5] 0.994 | [6] 1.03 | [7] 1.01 | [8] 0.991 | [9] 0.934 | [10] 0.994 | [11] 0.899 | [12] 0.934 | [13] 0.988 | [14] 0.984 | [15] 0.971 | [16] 1.03 | [17] 1.03 | [18] 0.999 | [19] 1.01 | [20] 0.942 | [21] 0.98 | [22] 0.971 | [24] 0.919 | [25] 1.01 | [26] 0.999 and 0.975 | [27] 0.999 | S. cerevisiae deletion strains, locus YHR079C, strain IRE1, hits give low values 0.978 | [28] 1 | [29] 0.963 | [30] 0.962 | [31] 0.985 | [32] 1.02 | [33] 0.991 | [34] 1.03 | [35] 0.975 and 0.987 | [36] 1.01 | [37] 1.01 | [38] 0.972 | [39] 0.971 | S. cerevisiae deletion strains, locus YJR066W, strain TOR1, hits give low values 0.919 | [40] 1.03 | [41] 0.987 | [42] 0.987 | [44] 0.947 | [45] 0.957 | [46] 1.02 | S. cerevisiae deletion strains, locus YLR113W, strain HOG1, hits give low values 0.995 | [47] 0.933 | [48] 0.916 | [49] 1.01 | [50] 1.07 | [51] 0.99 | [52] 0.924 | [53] 1 | [54] 0.96 | [55] 1 | [56] 1.02 | [57] 0.938 | [58] 0.987 | [59] 0.789 | [60] 0.972 | S. cerevisiae deletion strains, locus YNL183C, strain NPR1, hits give low values 0.917 | [61] 0.982 | [62] 0.988 | [63] 1.03 | [64] 1.01 | [65] 1.01 | [66] 1 | [67] 1.06 | [68] 0.816 | [69] 1.04 | [70] 1 | [71] 1 | [72] 1.02 | [73] 1.01 | [74] 0.931 | S. cerevisiae deletion strains, locus YOR231W, strain MKK1, hits give low values 0.981 | [75] 1.03 | S. cerevisiae deletion strains, locus YPL256C, strain CLN2, hits give low values 0.988 | [76] 0.996 | [77] 1 | [78] 1.01 | [79] 0.963 | [80] 0.948 | [81] 0.926
active: [23] 0.893 | [43] 0.891

COC(=O)c1c(C)cc(OC(=O)c2c(C)c(Cl)c(O)c(C=O)c2O)c(C)c1O
inactive: [1] 1 | [2] 1 | [3] 1 | [4] 0.985 | [5] 1.01 | [6] 1 | [7] 0.978 | S. cerevisiae deletion strains, locus YDL134C, strain PPH21, hits give low values 0.994 | [8] 0.963 | [9] 0.993 | [10] 0.995 | S. cerevisiae deletion strains, locus YDR150W, strain NUM1, hits give low values 0.984 | [11] 0.997 | [12] 0.99 | [13] 0.985 | [14] 0.984 | [15] 0.99 | [16] 0.989 | [17] 1 | [18] 1 | [19] 0.984 | [20] 0.993 | [21] 0.979 | [22] 0.988 | [23] 0.982 | [24] 0.971 | [25] 1 | [26] 0.993 | [27] 0.987 | [28] 0.987 | [29] 1 | [30] 0.985 | [31] 0.973 | [32] 0.906 | [33] 1 | [34] 0.983 | [35] 1.01 | [36] 0.989 | [37] 0.992 | [38] 0.983 | [39] 1 | S. cerevisiae deletion strains, locus YJR075W, strain HOC1, hits give low values 1 | S. cerevisiae deletion strains, locus YKL009W, strain mrt4, hits give low values 0.984 | [40] 0.984 | [41] 0.996 | [42] 0.996 | S. cerevisiae deletion strains, locus YKL190W, strain CNB1, hits give low values 0.992 | [43] 0.989 | [44] 1 | [45] 0.988 | [46] 0.982 | [47] 0.968 | [48] 0.972 | [49] 0.993 | [50] 0.979 | [51] 0.98 | [52] 1 | [53] 0.992 | [54] 0.981 | [55] 0.985 | [56] 0.981 | [57] 0.979 | [58] 0.971 | [59] 0.972 | [60] 0.995 | S. cerevisiae deletion strains, locus YNL128W, strain TEP1, hits give low values 0.998 | S. cerevisiae deletion strains, locus YNL153C, strain GIM3, hits give low values 0.986 | [61] 0.989 | [62] 0.997 | [63] 0.996 | [64] 0.98 | [65] 0.98 | S. cerevisiae deletion strains, locus YNL322C, strain KRE1, hits give low values 1 | [66] 0.979 | [67] 1.03 | [68] 0.881 | [69] 0.981 | [70] 0.999 | [71] 0.986 | [72] 0.993 | [73] 0.978 | [74] 0.976 | [75] 0.996 | S. cerevisiae deletion strains, locus YPL055C, strain LGE1, hits give low values 0.984 | S. cerevisiae deletion strains, locus YPL241C, strain CIN2, hits give low values 0.989 | [76] 0.975 | [77] 0.986 | [78] 0.977 | [79] 0.993 | [80] 0.975 | [81] 1.01
